The values that follow come from the OligoGym collection.
Further: reference of the scale not given here.

For the first assay, the target named is ADRA2B. Description: pooled miR-30 sensor sort-seq; sequence = guide strand. To be noted: shRNA.
TTGAAATAGTGATTCTGTCTGC: the sensor-assay potency score (higher = more potent) worked out at 0.106. On the same count and under the same terms, in the case of TAACTTGAAATAGTGATTCTGT it was 0.986. On the same count and under the same terms, in the case of TAGACAAGGATCATGATGAGGC it was 0.0762. Still for that read-out and setting: in the case of AAATCTAGCAGGTCCATCTGGC it was -0.198. Turning to TCATCTTAGACTGTTGCCGAGG, the sensor-assay potency score (higher = more potent) was -0.739.

In turn, TGTCCGTTGACCTCTCTGGCAG returned a sensor-assay potency score (higher = more potent) of -0.964. As for TCCTGGTTGAGCTTGCACTGGG, the sensor-assay potency score (higher = more potent) is -0.653.

Sequence TTGGCGATCAGGTAGATGCGCA returned a sensor-assay potency score (higher = more potent) of -0.201. Still for that read-out and setting: in the case of TTGTACTCCAGCGCGCGGCTCA it was -0.722; in that of ATAACAGGGTTCAGTGAGCTGT, -0.793. As to TAACAGGGTTCAGTGAGCTGTT, the sensor-assay potency score (higher = more potent) was -0.17. For TACTCTGGCCTCAACAACCCAC, the sensor-assay potency score (higher = more potent) was -0.575. As to TTCAGTGAGCTGTTGCAGTAGC, the sensor-assay potency score (higher = more potent) worked out at 0.233.

For the sequence TTTTTGGTTCTCTAGTGTGTTC, the sensor-assay potency score (higher = more potent) was -1.08.

For TTGGAGTTGTACTCCAGCGCGC, the sensor-assay potency score (higher = more potent) is -0.762. Still for that read-out and setting: in the case of TAGCGTAATAACTCAGACCTTT it was 0.245; in that of TTCGAGTGTCCGTTGACCTCTC, 0.0234; in that of TTTATTGATAAAATAGCTCAGA, -0.103. Consider AACGCCAATGACCACAGCCAGC, for which the sensor-assay potency score (higher = more potent) was -1.54.

The next assay deals with ADRB1. Described as above. The conditions noted are these: shRNA.
As to ACACACAGGGTCTCGATGCTGG, the sensor-assay potency score (higher = more potent) is -0.4. Sequence ACTGAGGTCCACAGCTCGCAGA gave a sensor-assay potency score (higher = more potent) of -1.49. The sequence ACGAAGTCGCAGCACTTGGGGT returned a sensor-assay potency score (higher = more potent) of -1.34.

Sequence TTGAGCGCCTTCTGCTCGCGCA displayed a sensor-assay potency score (higher = more potent) of -1.01.

The sequence TCTTCTTCACCTGCTTCTGGGC showed a sensor-assay potency score (higher = more potent) of -0.965. ATGAGCAGCACGATGAGCGCCA: the sensor-assay potency score (higher = more potent) is -0.267. In turn, TGTCGATCTTCTTCACCTGCTT came in with a sensor-assay potency score (higher = more potent) of 0.319. Same read-out and setting: in the case of TTGGGGTCGTTGTAGCAGCGGC it was -1.11; in that of TCGTCGTCGTCGTCCGAGGCGG, -1.56; in that of TCCACTGAGGTCCACAGCTCGC, -1.74.

Take GACATCGTCGTCGTCGTCGTCC: the sensor-assay potency score (higher = more potent) is -1.45. The same measure, in the same setting: then AAGAAGGAGCCGTACTCCCAGC, with -1.16; and TAGAAGGAGACTACGGACGAGG, with -0.754; and TCCACTGCTGAGACAGCGGCTC, with -1.08. As for TTGCGGAAGTCGGGGCTGCGGC, the sensor-assay potency score (higher = more potent) was -1.38. In the case of TGTCCACTGCTGAGACAGCGGC, the sensor-assay potency score (higher = more potent) is -1.28. Still for that read-out and setting: then TCGAGTCGCTGTCCGCCGCCGC, with -1.38; and TTGGTGACGAAGTCGCAGCACT, with -0.788.

Consider TTGAAGAAGACGAAGAGGCGGT, for which the sensor-assay potency score (higher = more potent) was determined as 0.771.

ACGCACAGCACGTCCACTGAGG returned a sensor-assay potency score (higher = more potent) of -1.84. In turn, TCGCTGTCCGCCGCCGCCCCGC came in with a sensor-assay potency score (higher = more potent) of -1.6.
